# PubChem BioAssay AID651956 (Broad Institute, 2012)
# Potency and affinity values are given separately. Results filed as inconclusive are left out. Activity calls are given as the source filed them.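 The calls were made as follows: active = in every test run, a fitted half-maximal concentration for signal decrease at or below twice the highest tested concentration; inconclusive = runs disagree, flat 30 to 70% decrease, or poor fit; inactive = the rest.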
# Assay: activation of miR-122 Renilla sensor silencing – cell-based, Huh7 psiCHECK-miR122, Renilla luciferase, cherry-picked, dose response (AID 651956);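 also: Renilla luciferase from a miR-122 sensor reporter so lower signal means miR-122 activation; 0% = median neutral control wells and -100% = median positive control wells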
# Settings: Huh7 psiCHECK-miR122 Renilla luciferase reporter, 48 h; series mostly up to 35 µM; activity change, negative = signal decrease: at the top concentration
row,Compound,"activity change, negative = signal decrease"
1,O=C(Nc1ncc(Cc2cccc(C(F)(F)F)c2)s1)c1ccc(-c2cccc([N+](=O)[O-])c2)o1,-14.5% (inactive)
2,O=C(NC[C@H]1[C@H](c2ccccc2)[C@@H](CO)N1Cc1ccccn1)C1CC1,-15.8% [at 30 µM] (inactive)
3,Cc1ccc(C2CC(C(F)(F)F)n3nc(C(=O)NCc4ccco4)cc3N2)cc1 (stereo not drawn),-13.8% (inactive)
4,C=CCNC(=S)NNC(=O)Cn1c(-c2ccccc2)cc(=O)n2ncnc12,2.08% (inactive)
5,C/C=C/c1ccc([C@@H]2[C@@H](CO)N[C@@H]2CN(C(=O)C2CCCC2)C(C)C)cc1,72.6% (inactive)
6,CC(=O)Nc1ccc2c(c1)C(=O)N(C)[C@@H]1CC[C@H](CC(=O)NC3CCCCC3)O[C@H]1CO2,85.8% (inactive)
7,COc1ccc(C#Cc2ccc3c(c2)O[C@H](CN(C)C(=O)CN2CCOCC2)[C@@H](C)CN([C@@H](C)CO)S3(=O)=O)cc1,-14.5% (inactive)
8,C[C@H](O)C#Cc1ccc2c(c1)O[C@@H](CN(C)Cc1ccc(-c3ccccc3)cc1)[C@H](C)CN([C@H](C)CO)S2(=O)=O,45.2% (inactive)
9,CCCN(C[C@@H]1N[C@@H](CO)[C@H]1c1ccc(-c2cccnc2)cc1)C(C)=O,-34.4% (inactive)
10,CN1C(=O)c2cc(NC(=O)c3cccs3)ccc2OC[C@H]2O[C@H](CC(=O)NCCN3CCCCC3)CC[C@H]21,-21.6% (inactive)
11,CCCNC(=O)Nc1ccc2c(c1)C(=O)N(C)[C@@H]1CC[C@@H](CC(=O)NCC3CCCCC3)O[C@H]1CO2,71.2% (inactive)
12,COc1ccc(CN2CCOC2=O)cc1OC,60.2% (inactive)
13,CN(C)CCCNC(=O)C[C@H]1CC[C@H]2[C@H](COc3ccc(NS(C)(=O)=O)cc3C(=O)N2C)O1,-3.73% (inactive)
